LDHA block: blocks human lactate dehydrogenase A | P00338 | purified LDHA, NADH/diaphorase-resazurin fluorescence; hits give low values | activity change, % (values are at about 110 or 230 µM) | 480,000 compounds, 0.15% hits; in the data active = activity change below about -30%; inconclusive = mostly about -25% to -30%;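 also: plate controls were DMSO wells for no effect and wells without enzyme for full effect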
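Enzyme activity of human lactate dehydrogenase 5 (2 nM; 0.06 mM NADH, 0.2 mM pyruvate, 5 min, RT) is measured via a resazurin/diaphorase fluorescence readout of residual NADH.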
PI4K2A inh: blocks human PI4K2A kinase activity | Q9BTU6 | purified PI4K2A, ADP-Glo luminescence, 1 h; hits give low values | activity change, negative = inhibition, % at 76.9 µM | 420,000 compounds, 0.13% hits; in the data active = activity change below about -50%; inconclusive = mostly about -30% to -49%;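 also: -100% = wells without enzyme as full effect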
Target sequence (Q9BTU6 whole entry, looked up): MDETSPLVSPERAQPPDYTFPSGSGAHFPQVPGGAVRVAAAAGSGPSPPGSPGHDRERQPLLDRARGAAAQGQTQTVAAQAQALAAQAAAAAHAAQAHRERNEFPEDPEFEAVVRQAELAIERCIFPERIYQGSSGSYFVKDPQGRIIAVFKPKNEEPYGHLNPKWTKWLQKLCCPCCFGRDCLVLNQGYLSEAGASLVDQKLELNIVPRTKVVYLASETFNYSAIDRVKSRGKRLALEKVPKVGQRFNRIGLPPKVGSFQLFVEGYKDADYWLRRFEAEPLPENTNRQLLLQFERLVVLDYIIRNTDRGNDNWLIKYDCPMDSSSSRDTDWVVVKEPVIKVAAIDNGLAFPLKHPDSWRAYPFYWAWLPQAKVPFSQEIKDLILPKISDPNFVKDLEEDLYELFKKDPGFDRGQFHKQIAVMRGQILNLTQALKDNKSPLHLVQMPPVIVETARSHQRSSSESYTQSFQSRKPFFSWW
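ADP-Glo luminescence measured ADP generated by PI4K2A enzyme (4 ug/mL before mixing) with 1.2 mM PI substrate (pre-mix) and 300 microM ATP (pre-mix). Tris pH7.5 buffer with MgCl2, Triton X-100; 1 h reaction at ambient temperature.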
D3 ag: agonists of human D3 dopamine receptor; 410,000 compounds, 0.58% hits; max activation, %; D3R DiscoveRx beta-arrestin cells, luminescence, 90 min; P35462; in the data active = max activation above about 30%; also: 0% is about no effect
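Agonist-mode cell screen: cells plated at 1500/well and incubated overnight at 37 °C, then exposed to library compounds for 90 min at 37 °C. Detection reagent was added for 30–60 min at room temperature, and luminescence was read.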
PI5P4K alpha inh: PI5P4K alpha (human) kinase inhibition; P48426; PI5P4Kalpha enzyme, ADP-Glo luminescence, 60 min; hits give low values; max response, %; 330,000 compounds, 1.2% hits; AID 652105; active = max response of -50% or lower; inconclusive = between -30% and -50%; inactive = -30% or higher; also: value at the top dose of about 77 µM; % is scaled to controls: 0 for no effect and ±100 for the full control effect
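ADP-Glo luminescence end-point read after a 60 min room-temperature kinase reaction of PI5P4Kalpha plus substrate, initiated with ATP at 5 microM final. Buffer: 0.038 M HEPES pH 7.4, EGTA, 0.1% CHAPS, 5% DMSO.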
D3 antag: D3 dopamine receptor (human) antagonism | D3R cells, DiscoveRx beta-arrestin luminescence, antagonist mode; hits give low values | max response, negative = inhibition, % | 360,000 compounds, 2.5% hits; in the data active = max response below about -50%; inconclusive = no clear call, values can overlap the other calls; also: % is scaled to controls: 0 for no effect and ±100 for the full control effect
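Cells expressing the human receptor were seeded at 1500 cells/well, incubated overnight at 37 degrees C in 5% CO2, then exposed to library compounds with dopamine controls for 90 minutes at 37 degrees C before luminescent detection.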
* hit, by the source's call. Sampled rows, rich in hits. Any-hit rate of the full collection: about 3.3%.

For O=C1NC(=S)NC(=O)C1=Cc1ccc(OCC(=O)N2CCCC2)cc1 the results were LDHA block -13.4, PI4K2A inh -11.6, D3 ag -1.7, PI5P4K alpha inh -53.8* and D3 antag -6.2.
For Cc1cccc(NC(=O)CCl)c1 the results were LDHA block 0.3.
For CN1CCN(Cc2ccc(Br)s2)CC1 the results were LDHA block inconclusive, PI4K2A inh -3.4, D3 ag -29.5 and D3 antag -77.4*.
Screening O=C1NC(=O)C(Sc2ccccc2[N+](=O)[O-])C(=O)N1 returned LDHA block 17.2, PI4K2A inh inconclusive, D3 ag 0.7, PI5P4K alpha inh -54.0* and D3 antag -16.0.
CN1c2ccc([N+](=O)[O-])cc2CC2(C(=O)NC(=O)N(c3ccc(Br)cc3)C2=O)C1c1ccccc1 (configuration not stated) was read as LDHA block -8.2, PI4K2A inh -2.1, D3 ag -5.9, PI5P4K alpha inh -15.9 and D3 antag -50.6*.
Cc1cccc(N2CCN(Cc3ccc4c(c3)OCO4)CC2)c1C was read as LDHA block -6.6, PI4K2A inh 1.8, D3 ag -23.8, PI5P4K alpha inh -3.5 and D3 antag -105.2*.
For COc1cc(C)c(CN2CCN(c3ccccc3)CC2)cc1C the results were LDHA block -15.2, PI4K2A inh 4.4, D3 ag -51.6 and D3 antag -64.7*.
For O=C1NC(=S)N(C2CC2)C(=O)/C1=C/c1ccc2c(c1)CCN2CCCCl the results were LDHA block 3.3, PI4K2A inh -26.5, D3 ag -2.9, PI5P4K alpha inh -73.9* and D3 antag 2.0.
Screening COC(=O)C1=C(c2cc3ccccc3s2)C[C@@H]2CC[C@H]1N2C(=O)NCc1ccc(F)cc1 returned LDHA block 2.3, PI4K2A inh -6.6, D3 ag -35.5, PI5P4K alpha inh -1.2 and D3 antag -55.6*.
`CC(C)(C)N1C(=O)NC(=O)/C(=C\c2ccc3c(c2)CCN3CCCCl)C1=O` gave LDHA block 4.0, PI4K2A inh -15.9, D3 ag -15.7, PI5P4K alpha inh inconclusive and D3 antag inconclusive.
c1coc(CN2CCNCC2)c1 was read as LDHA block 1.1.
`ClCCCN1CCN(c2cccc(Cl)c2)CC1` gave PI4K2A inh -3.7.
`Cc1ccc2c(C)cccc2c1` gave LDHA block -10.5, PI4K2A inh 6.4, D3 ag 14.7, PI5P4K alpha inh -71.1* and D3 antag -29.9.
For C=C(C)CSc1nnc(C(N)Cc2c[nH]c3ccccc23)o1 (configuration not stated) the results were LDHA block 3.2.
Oc1cc2c(cc1CN1CCN(c3ccccc3F)CC1)OCO2 was read as LDHA block 28.3, PI4K2A inh -2.2, D3 ag -21.5, PI5P4K alpha inh -7.0 and D3 antag -95.8*.
CN1CCN(Cc2nc3ccccc3c(=O)[nH]2)CC1 was read as LDHA block -2.4, PI4K2A inh -2.3, D3 ag 0.0 and D3 antag -18.7.
`CCOC(=O)C1=C(C)OC(N)=C(C(=O)OC(C)(C)C)C12C(=O)Nc1ccccc12` (configuration not stated) gave LDHA block -1.1.
`CCN1C(=O)/C(=C/c2ccc3c(c2)CCN3CCCCl)C(=O)NC1=S` gave LDHA block 0.7, PI4K2A inh -23.1, D3 ag 5.3, PI5P4K alpha inh -72.9* and D3 antag 18.2.
For COc1cc(Br)cc(CN2CCN(C)CC2)c1O the results were LDHA block 8.2, PI4K2A inh -3.8, D3 ag -57.0 and D3 antag inconclusive.
Screening COC(=O)C1=C(c2ccc(F)cc2F)C[C@@H]2CC[C@H]1N2C(=O)NCC1CC1 returned LDHA block -8.3, PI4K2A inh 0.4, D3 ag 9.4, PI5P4K alpha inh -0.4 and D3 antag 1.3.
`O=[N+]([O-])c1ccccc1Cl` gave LDHA block -5.5, PI4K2A inh 1.7, D3 ag 16.9, PI5P4K alpha inh -0.5 and D3 antag -20.0.
`Cc1ccc(O)c(C)c1` gave LDHA block -5.6, PI4K2A inh 2.6, D3 ag 2.5, PI5P4K alpha inh -1.4 and D3 antag 3.2.
`Cc1ccccc1CN1CCN(c2ccc(Cl)cc2)CC1` gave LDHA block -13.7, PI4K2A inh 10.3, D3 ag -18.6, PI5P4K alpha inh 2.9 and D3 antag inconclusive.
`Fc1ccc(N2CCN(Cc3cc4c(cc3Br)OCO4)CC2)cc1` gave LDHA block -5.4, PI4K2A inh 0.2, D3 ag -37.1, PI5P4K alpha inh -3.4 and D3 antag -8.6.
`O=C1CSC(c2ccc(OC3CCCC3)cc2)c2cn[nH]c2N1` (configuration not stated) gave LDHA block -10.7.
`COC(=O)C1=C(c2cc3ccccc3s2)C[C@@H]2CC[C@H]1N2C(=O)N1CCCCC1` gave LDHA block 3.0, PI4K2A inh 0.6, D3 ag -20.9, PI5P4K alpha inh -4.9 and D3 antag -53.8*.
Screening CC(Cc1ccccc1Sc1ccc(O)cc1)N(C)C (configuration not stated) returned LDHA block -4.0, PI4K2A inh -7.2, D3 ag -15.2, PI5P4K alpha inh 1.1 and D3 antag -51.8*.
`CN1CCN(Cc2ccccc2Sc2ccccc2)CC1` gave LDHA block -3.3, PI4K2A inh 9.8, D3 ag -18.9, PI5P4K alpha inh 1.7 and D3 antag -51.5*.
Screening CC(Cc1ccccc1Sc1ccccc1)N(C)C (configuration not stated) returned LDHA block -6.9, PI4K2A inh -0.9, D3 ag -17.1, PI5P4K alpha inh 0.6 and D3 antag -64.5*.
`c1cc2c(cc1CN1CCNCC1)OCO2` gave LDHA block 0.4, PI4K2A inh 3.7, D3 ag 1.2, PI5P4K alpha inh 3.2 and D3 antag -25.0.
For COC(=O)C1=C(c2ccc(F)cc2F)C[C@@H]2CC[C@H]1N2C(=O)NCc1ccco1 the results were LDHA block 1.0, PI4K2A inh -1.1, D3 ag 40.7*, PI5P4K alpha inh 6.1 and D3 antag inconclusive.
`CCN1/C(=C/C=C/C2=[N+](CC)c3ccccc3C2(C)C)C(C)(C)c2ccccc21` gave LDHA block -13.0, PI4K2A inh inconclusive, D3 ag -4.7, PI5P4K alpha inh inconclusive and D3 antag -71.6*.
`CN(Cc1ccsc1)C(=O)CCl` gave LDHA block -3.7.
Screening COc1ccccc1N1CCN(Cc2ccc(Br)s2)CC1 returned LDHA block -13.5, PI4K2A inh -6.5, D3 ag -6.0, PI5P4K alpha inh -0.2 and D3 antag -68.5*.
For CN1/C(=C\C=C2C(=O)NC(=O)NC2=O)C(C)(C)c2ccccc21 the results were LDHA block 1.1, PI4K2A inh -0.9, D3 ag 0.7, PI5P4K alpha inh 1.0 and D3 antag 0.9.
